The supplement of paper PMC10127200
Structures can show the parent of a compound that is named as a salt.

How the values were obtained:
Assay in all cases: Euclidean distance of Cell Painting phenotypic profile (signed KS, 77 features) to DMSO centroid (dimensionless distance); 5 or 10 uM (library dependent); higher = stronger phenotypic change vs DMSO (phenoactivity)
Conditions in all cases: 48 h
786-O = tested on: 786-O
Procedure, shortened: (§1)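 Phenoactivity is defined as the Euclidean distance from a compound profile to the median vehicle profile. Each profile comprised 77 Harmony features, scored as signed Kolmogorov-Smirnov statistics versus same-plate vehicle wells, then plate-position corrected, correlation-weighted and replicate-averaged at the top dose. Five cancer lines and one healthy fibroblast line were exposed to library compounds for 48 h at 10 or 5 uM (0.1% DMSO final).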

A549 = tested on: A549
Procedure, shortened: as §1

DU145 = tested on: DU145
Procedure, shortened: as §1

FB = tested on: FB
Procedure, shortened: as §1

HEPG2 = tested on: HEPG2
Procedure, shortened: as §1

OVCAR4 = tested on: OVCAR4
Procedure, shortened: as §1

SMILES	Euclidean distance (786-O)	Euclidean distance (A549)	Euclidean distance (DU145)	Euclidean distance (FB)	Euclidean distance (HEPG2)	Euclidean distance (OVCAR4)
FC(F)(F)C(Cl)Br (stereo not given) [Halothane]	0.835	0.628	0.788	1	0.854	1.59
O=C(NCc1ccc(Oc2ccccc2)cc1)c1nc(-c2cc(Br)c(O)c(Br)c2)no1	0.904	1.1	0.858	0.788	1.55	1.21
C=C(C)[C@@H]1CC[C@]2(C(=O)O)CC[C@]3(C)[C@H](CC[C@@H]4[C@@]5(C)CC[C@H](O)C(C)(C)[C@@H]5CC[C@]43C)[C@@H]12 [Betulinic acid]	1	0.893	0.693	0.844	0.744	0.866
N#C/C(=C1/SC[C@@H](c2ccc(Cl)cc2Cl)S1)n1ccnc1 [Luliconazole]	1.47	1.03	0.686	1.08	0.589	1.1
CN1CCN(CC/C=C2/c3ccccc3Sc3ccc(S(=O)(=O)N(C)C)cc32)CC1 [Thiothixene]	2.81	2.33	2.21	2.69	3.3	2.03
CC(C)(C)NCC(O)COc1cccc2c1CC(O)C(O)C2 (stereo not given) [Nadolol]	0.954	1.38	1.88	0.792	0.849	1.11
NC[C@H]1O[C@H](O[C@H]2[C@H](O[C@@H]3O[C@H](CO)[C@@H](O)[C@H]3O)[C@@H](O)[C@H](N)C[C@@H]2N)[C@H](N)[C@@H](O)[C@@H]1O [Ribostamycin Sulfate]	1.45	1.17	1.23	0.806	0.615	1.22
CCNC(=O)CCC/C=C\C[C@@H]1[C@@H](/C=C/[C@@H](O)CCc2ccccc2)[C@H](O)C[C@@H]1O [Bimatoprost]	1.63	1.42	0.906	1.4	0.869	1.27
CCOC(=O)n1ccn(C)c1=S [Carbimazole]	1.03	1.11	1.2	0.945	0.319	1.09
C=CC(=O)Nc1cccc(Nc2nc(Nc3ccc(N4CCN(C(C)=O)CC4)cc3OC)ncc2C(F)(F)F)c1	1.04	0.866	0.799	1.01	0.62	0.883
CCCOc1ccc2c(c1)CC[C@@H]1[C@@H]2CC[C@]2(C)[C@@H](OC)CC[C@@H]12 [Promestriene]	1.13	0.797	0.94	1.24	0.764	1.01
C/C(O)=C(\C#N)C(=O)Nc1ccc(C(F)(F)F)cc1 [Teriflunomide]	0.702	0.732	0.988	1.1	0.844	2.02
CCCCC1=NC2(CCCC2)C(=O)N1Cc1ccc(-c2ccccc2-c2nnn[nH]2)cc1 [Irbesartan]	1.03	0.928	0.351	0.966	0.777	1.79
Cc1c(C(=O)NN2CCCCC2)nn(-c2ccc(Cl)cc2Cl)c1-c1ccc(I)cc1	1.16	1.17	0.842	1.03	0.6	0.903
COc1cc(NS(C)(=O)=O)ccc1Nc1c2ccccc2nc2ccccc12 [Amsacrine hydrochloride]	3.5	3.49	4.13	3.04	3.28	3.46
COC(=O)C1=C(C)NC(C)=C(C(=O)OC(C)C)C1c1cccc2nonc12 (stereo not given) [Isradipine]	1.36	1.33	1.21	1.42	1.56	1.1
O=C(NC[C@H](O)CO)c1ccncc1Nc1ccc(I)cc1F	2.39	2.67	2.49	3.7	1.53	2.4
O=C(/C=C/c1ccc(O)c(O)c1)c1ccc(O)cc1O [Butein]	1.56	1.3	1.12	1.51	1.5	1.12
CC(=O)Oc1ccccc1C(=O)O [Aspirin]	0.701	0.531	0.625	0.734	0.608	0.816
CN(C)c1nc(N(C)C)nc(N(C)C)n1 [Altretamine]	1.11	0.902	0.807	1.32	0.597	0.929
COC1CCN(C(=O)c2cc(Cc3n[nH]c(=O)c4ccccc34)ccc2F)CC1	1.09	1.25	1.32	1.5	1.36	1.3
O=C(O)[C@H]1O[C@@H](Oc2cc3oc(-c4ccccc4)cc(=O)c3c(O)c2O)[C@H](O)[C@@H](O)[C@@H]1O [Baicalin]	1.89	0.742	1.25	1.48	0.763	1.22
CC(C)Cc1ccc(C(C)C(=O)OCc2ccccn2)cc1 (stereo not given) [Ibuprofen piconol]	1.39	0.595	0.983	0.788	0.518	1.2
C=C1CC/C=C(/C)CC[C@@H]2[C@@H]1CC2(C)C [Œ≤-Caryophyllene]	1.02	0.652	0.86	0.747	0.457	1.68
CC(C)CN(C[C@@H](O)[C@H](Cc1ccccc1)NC(=O)O[C@H]1CO[C@H]2OCC[C@H]21)S(=O)(=O)c1ccc(N)cc1 [Darunavir Ethanolate]	0.575	0.867	1.31	0.84	0.355	0.797
